{"source": "PubChem BioAssay AID696", "about": "(Sanford-Burnham Center for Chemical Genomics, 2007)", "note": "About 1,200 (1.2%) of roughly 96,000 compounds were called active. The sample holds actives, similar compounds and a random draw of the others, so the mix is not that of the screen. Rule as the data show it: active = activation fold above about 2; inactive = the rest.", "data": [{"biological_target": "Alkaline phosphatase, placental type (Homo sapiens) (UniProt P05187)", "sequence (P05187 whole entry, looked up)": "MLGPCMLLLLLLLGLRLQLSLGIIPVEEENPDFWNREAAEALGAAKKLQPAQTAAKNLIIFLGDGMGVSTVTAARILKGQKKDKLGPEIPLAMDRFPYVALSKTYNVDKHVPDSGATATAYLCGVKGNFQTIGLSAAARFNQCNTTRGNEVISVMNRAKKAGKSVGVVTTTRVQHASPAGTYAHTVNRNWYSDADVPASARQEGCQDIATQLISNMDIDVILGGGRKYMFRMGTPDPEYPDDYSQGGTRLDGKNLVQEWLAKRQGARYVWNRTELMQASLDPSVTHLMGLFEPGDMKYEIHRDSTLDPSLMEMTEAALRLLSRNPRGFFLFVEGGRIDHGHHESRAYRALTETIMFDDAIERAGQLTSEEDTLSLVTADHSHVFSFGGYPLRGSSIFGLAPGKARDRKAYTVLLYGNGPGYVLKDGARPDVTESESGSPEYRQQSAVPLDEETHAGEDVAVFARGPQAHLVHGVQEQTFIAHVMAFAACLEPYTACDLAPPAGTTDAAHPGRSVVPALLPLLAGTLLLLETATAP", "test": "PLAP enzyme activators, biochemical, luminescence, HTS (AID 696)", "settings": "purified PLAP enzyme, luminescent substrate read-out; at 20 µM; stronger effect = higher value", "values": [{"compound": "COc1ccccc1CCNC(=O)c1cnccn1", "activation fold": "1.2 (inactive)"}, {"compound": "O=C(NCCN1C(=O)C2C3C=CC(C3)C2C1=O)Nc1ccccn1", "note": "(centres undefined)", "activation fold": "1.1 (inactive)"}, {"compound": "CN(C)C(CNC(=O)CCCOc1ccccc1)c1ccco1", "note": "(centres undefined)", "activation fold": "2 (active)"}, {"compound": "CCCCNC(=S)NNC(=O)c1cc(C)on1", "activation fold": "2 (active)"}, {"compound": "NC(=O)c1ccsc1NC(=O)c1ccco1", "activation fold": "1 (inactive)"}, {"compound": "COc1ccc(C(=O)NC(=S)NNC(=O)CCc2ccccc2)cc1", "activation fold": "1 (inactive)"}, {"compound": "COc1ccccc1C(=O)Nc1nc2nc(-c3ccccc3)cc(=O)n2[nH]1", "activation fold": "1.1 (inactive)"}, {"compound": "CCCCCCNCCn1cnc2c(N)ncnc21", "activation fold": "0.9 (inactive)"}, {"compound": "O=C(CN1C(=O)C2C3C=CC(C3)C2C1=O)Nc1nc(-c2ccccn2)cs1", "note": "(centres undefined)", "activation fold": "2.3 (active)"}, {"compound": "O=C(NCCCCCCCCCNC(=O)C(F)(F)F)C(F)(F)F", "activation fold": "0.9 (inactive)"}, {"compound": "CC1=NN(C(=O)Cc2ccc(C)cc2)C(O)(c2cccnc2)C1", "note": "(centres undefined)", "activation fold": "2.4 (active)"}, {"compound": "c1ccc(CCc2nc(-c3ccncc3)no2)cc1", "activation fold": "0.9 (inactive)"}, {"compound": "CC(C)(C)N1CC(c2nc3ccccc3n2Cc2ccc(F)cc2)CC1=O", "note": "(centres undefined)", "activation fold": "1.1 (inactive)"}, {"compound": "CN(C(=O)CSc1nnc(N)s1)c1c(N)n(Cc2ccccc2)c(=O)[nH]c1=O", "activation fold": "1.1 (inactive)"}, {"compound": "CC1CCN(C(NC(=O)c2ccco2)C(=O)c2ccccc2)CC1", "note": "(centres undefined)", "activation fold": "1.1 (inactive)"}, {"compound": "O=C(NCCC1=CCCCC1)C1CCN(Cc2cnn(-c3ccccc3)c2-n2cccc2)CC1", "activation fold": "2.3 (active)"}, {"compound": "Cc1cccc(N2C(=O)SC(N(CC(=O)O)c3cccc(C)c3)C2=O)c1", "note": "(centres undefined)", "activation fold": "2.2 (active)"}, {"compound": "Cn1c(N)c(C(=O)COC(=O)C23CC4CC(CC(C4)C2)C3)c(=O)n(C)c1=O", "activation fold": "1.9 (inactive)"}, {"compound": "O=C(CCOc1ccccc1)NCc1ccccc1", "activation fold": "0.8 (inactive)"}, {"compound": "CC1=NN(C(=O)c2ccccc2Br)C(O)(c2cccnc2)C1", "note": "(centres undefined)", "activation fold": "1.4 (inactive)"}, {"compound": "CCOC(=O)N1CCN(C(c2cccnc2)c2ccc3cccnc3c2O)CC1", "note": "(centres undefined)", "activation fold": "2.2 (active)"}, {"compound": "COC(=O)C(C)n1cnc2c(nnn2-c2cccc(Cl)c2)c1=O", "note": "(centres undefined)", "activation fold": "0.9 (inactive)"}, {"compound": "Cc1[nH]n(-c2cccc(Cl)c2)c(=O)c1-c1ccc(Cl)cc1", "activation fold": "1 (inactive)"}, {"compound": "Cc1ccc(NC(=O)C(C)c2cccc(C(=O)c3ccccc3)c2)cc1", "note": "(centres undefined)", "activation fold": "0.7 (inactive)"}, {"compound": "COc1cccc2c1OCC1COc3c(c(=O)n(C)c(=O)n3C)C21", "note": "(centres undefined)", "activation fold": "1 (inactive)"}, {"compound": "O=C(COC(=O)c1ccc(Oc2ccccc2)cc1)Nc1nnc(-c2ccccc2)o1", "activation fold": "2 (active)"}, {"compound": "Cc1cc(C(=O)OC(C)C(=O)Nc2cccc(S(=O)(=O)N3CCOCC3)c2)c(C)o1", "note": "(centres undefined)", "activation fold": "1.7 (inactive)"}, {"compound": "CCOC(=O)C1=C(CNC2CCCCC2)NC(=O)NC1c1cc(C)ccc1C", "note": "(centres undefined)", "activation fold": "1.1 (inactive)"}, {"compound": "CCCSc1nc2c(c(=O)[nH]c(=O)n2C)n1CCc1ccccc1", "activation fold": "0.9 (inactive)"}, {"compound": "COC(=O)c1ccc(C(=O)Nc2cc(Cl)ccc2Cl)cc1NC(=O)c1ccccc1C", "activation fold": "1 (inactive)"}, {"compound": "COc1ccccc1NC1=NC(c2ccc(Cl)cc2)N=C(N)N1", "note": "(centres undefined)", "activation fold": "2.2 (active)"}, {"compound": "CCOC(=O)c1[nH]c2ccc(OC)cc2c1NC(=O)N1CCOCC1", "activation fold": "1.1 (inactive)"}, {"compound": "COc1ccc(C2CC(=O)n3c(nc4ccccc43)S2)cc1OC", "note": "(centres undefined)", "activation fold": "1.1 (inactive)"}, {"compound": "Cc1cccc(NC(=O)CSC(N)=O)c1C", "activation fold": "1.7 (inactive)"}, {"compound": "CC(=O)Nc1ccc(NC(=O)CSCc2cnn(-c3ccccc3)c2-n2cccc2)cc1", "activation fold": "1.3 (inactive)"}, {"compound": "C[C@H](NC(=O)OC(C)(C)C)c1nnc(SCC(=O)Nc2ccc(Br)cc2)o1", "activation fold": "1.2 (inactive)"}, {"compound": "CCCN1CCN(CCCNC(=O)CN2C(=O)COc3ccccc32)CC1", "activation fold": "1.2 (inactive)"}, {"compound": "Cc1cccc(N2C(=O)c3cccnc3C2=O)c1", "activation fold": "1 (inactive)"}, {"compound": "O=C(COC(=O)c1n[nH]c2ccccc12)NCc1ccccc1", "activation fold": "2.2 (active)"}, {"compound": "O=C(CCCN1C(=O)c2cccc3cccc(c23)C1=O)N1CCN(Cc2ccc3c(c2)OCO3)CC1", "activation fold": "1.6 (inactive)"}, {"compound": "CCC1Oc2ccc(Cl)cc2N(CC(=O)O)C1=O", "note": "(centres undefined)", "activation fold": "1 (inactive)"}, {"compound": "CCCCNc1ccc(C(=O)Nc2cccc(C)n2)cc1[N+](=O)[O-]", "activation fold": "0.9 (inactive)"}, {"compound": "O=C(COc1ccc(Br)cc1F)NC1CCN(Cc2ccccc2)CC1", "activation fold": "1.7 (inactive)"}, {"compound": "COCCCn1c(SCc2cccc(OC)c2)nc2cc(OC)c(OC)cc2c1=N", "activation fold": "1.5 (inactive)"}, {"compound": "O=C(Nc1nnc(SCc2ccc(Cl)cc2Cl)s1)C1COc2ccccc2O1", "note": "(centres undefined)", "activation fold": "1.1 (inactive)"}, {"compound": "CCN(CC)S(=O)(=O)c1ccc2nc(CSc3nnnn3-c3ccc(O)cc3)[nH]c2c1", "activation fold": "2.7 (active)"}, {"compound": "O=C(CCCC(=O)N(CC(=O)NC1CCCC1)Cc1ccccc1Cl)Nc1ccccn1", "activation fold": "2 (active)"}, {"compound": "O=C(Nc1cccc(Cl)c1)Nc1nnc(-c2ccccc2)o1", "activation fold": "1.1 (inactive)"}, {"compound": "CCCc1nnc(NC(=O)CN2C(=O)c3ccccc3S2(=O)=O)s1", "activation fold": "2.2 (active)"}, {"compound": "OC(COc1cccc(OCC(O)CN2CCCC2)c1)CN1CCCC1", "note": "(centres undefined)", "activation fold": "1.2 (inactive)"}, {"compound": "O=C(/C=C/NNC(=O)c1cccc(Br)c1)c1ccccc1", "activation fold": "2 (active)"}, {"compound": "COc1ccc(CC(=O)Nc2nc3n(n2)C(c2ccccc2)CC(=O)N3)cc1OC", "note": "(centres undefined)", "activation fold": "1.5 (inactive)"}, {"compound": "Cc1[nH][nH]c(=O)c1N=Nc1ccccc1", "activation fold": "1.1 (inactive)"}, {"compound": "COc1ccc(C2=NOC3(CC(=O)N(c4ccc(C)cc4)C3=O)C2)cc1", "note": "(centres undefined)", "activation fold": "1.2 (inactive)"}, {"compound": "CN1/C(=C\\C(=O)c2oc3ccccc3c2N)C(C)(C)c2ccccc21", "activation fold": "1 (inactive)"}, {"compound": "CCN1CCN(C(c2cccnc2)c2cc(Cl)c3cccnc3c2O)CC1", "note": "(centres undefined)", "activation fold": "1.7 (inactive)"}, {"compound": "O=C(COc1ccc(Cl)cc1)N1CCN(S(=O)(=O)c2ccc(Cl)cc2)CC1", "activation fold": "1.1 (inactive)"}, {"compound": "O=C(c1cccnc1NCc1ccccc1)N1CCOCC1", "activation fold": "0.9 (inactive)"}, {"compound": "Cc1ccc(C(C(=O)NC2CCCC2)N(Cc2ccco2)C(=O)CCC(=O)Nc2ccccn2)cc1", "note": "(centres undefined)", "activation fold": "1.7 (inactive)"}, {"compound": "NC(=O)C1(N2CCCCC2)CCN(C(=S)Nc2ccc(Cl)cc2)CC1", "activation fold": "0.9 (inactive)"}, {"compound": "Cc1cccc(C)c1NC(=O)CSc1nnc(-c2ccccc2)n1Cc1ccc2c(c1)OCO2", "activation fold": "1.4 (inactive)"}, {"compound": "Cc1[nH]c(=O)c(C(=O)/C=C/c2ccccc2)c2c1CCCC2", "activation fold": "1.2 (inactive)"}, {"compound": "COC(=O)c1[nH]c2ccc(Br)cc2c1NC(=O)Oc1ccccc1", "activation fold": "1.1 (inactive)"}, {"compound": "COc1ccc(C(=O)CSc2n[nH]c(N)n2)cc1", "activation fold": "1.5 (inactive)"}, {"compound": "O=C(NCCCN1CCOCC1)c1cc2c(s1)CCC2", "activation fold": "1.3 (inactive)"}, {"compound": "Cc1cccc(N(CC(=O)N=Nc2c(O)[nH]c3ccccc23)S(C)(=O)=O)c1C", "activation fold": "1.9 (inactive)"}, {"compound": "CCOC(=O)c1c(NC(=O)c2cccs2)sc(C)c1C", "activation fold": "1.1 (inactive)"}, {"compound": "Cc1[nH][nH]c(=O)c1C(c1ccc(-c2ccc(Cl)cc2)o1)c1c(C)[nH][nH]c1=O", "activation fold": "2.2 (active)"}, {"compound": "Cc1occc1C(=O)Nc1nnc(C2CCCCC2)s1", "activation fold": "1 (inactive)"}, {"compound": "Cn1c(Cc2cccc3ccccc23)nnc1SCC(=O)N1CCN(c2cccc(Cl)c2)CC1", "activation fold": "1.5 (inactive)"}, {"compound": "COc1ccc2c(CC(=O)Nc3nnc(C4CC4)s3)coc2c1", "activation fold": "0.9 (inactive)"}, {"compound": "Cc1ccc(NC(=S)NC(NC(=O)Cc2cccc3ccccc23)C(Cl)(Cl)Cl)cc1", "note": "(centres undefined)", "activation fold": "0.6 (inactive)"}, {"compound": "C=CCn1c(SCc2c(C)noc2C)nc2sc3c(c2c1=O)CCC(C)C3", "note": "(centres undefined)", "activation fold": "1.4 (inactive)"}, {"compound": "COc1ccc(Cl)cc1NC(=O)c1oc(C)nc1C", "activation fold": "1.4 (inactive)"}, {"compound": "CCCc1nc2scc(-c3ccc(C)cc3)c2c(=O)n1N", "activation fold": "0.9 (inactive)"}, {"compound": "CCC(C)(C)c1ccc(Oc2ccc(NC(=O)COC(=O)C3=COCCO3)cc2)cc1", "activation fold": "2.9 (active)"}, {"compound": "CN1/C(=c2/s/c(=C3/C(=O)N(c4ccccc4)NC3=Nc3ccccc3)n(C)c2=O)C(C)(C)c2ccccc21", "activation fold": "0.7 (inactive)"}, {"compound": "COc1ccccc1OCc1nc2ccccc2s1", "activation fold": "1 (inactive)"}, {"compound": "CCOC(=O)N1CCN(C(=O)CSc2ccc(Cl)cc2)CC1", "activation fold": "1.4 (inactive)"}, {"compound": "O=C(Nc1cc(C(F)(F)F)ccc1Cl)c1cc2nc3c(c(C(F)(F)F)n2n1)CCCC3", "activation fold": "1.6 (inactive)"}, {"compound": "Cc1c(CCO)c(=O)[nH]n1C(=O)c1c(F)cccc1F", "activation fold": "0.9 (inactive)"}, {"compound": "CCOc1cccc(-n2nnnc2-c2ccc(OC)cc2)c1", "activation fold": "1.4 (inactive)"}, {"compound": "Cc1cc([N+](=O)[O-])ccc1NCc1cccc([N+](=O)[O-])c1", "activation fold": "1 (inactive)"}, {"compound": "O=C(CN1CCN(c2ccccn2)CC1)NC1CCCCC1", "activation fold": "1.1 (inactive)"}, {"compound": "CCOc1cc(N2CCOCC2)c(OCC)cc1NC(=O)COc1cccc2cccnc12", "activation fold": "1.4 (inactive)"}, {"compound": "O=C(Nc1ccccc1)c1cccnc1Nc1ccccc1", "activation fold": "0.8 (inactive)"}, {"compound": "COc1cc(NS(=O)(=O)c2ccc(N=Cc3c(C)[nH]n(-c4ccccc4)c3=O)cc2)nc(OC)n1", "activation fold": "1.5 (inactive)"}, {"compound": "O=C(OCC(=O)c1cccs1)C1=COCCO1", "activation fold": "0.9 (inactive)"}, {"compound": "Cc1nn(C)cc1C(=O)NNC(=S)Nc1ccc(Cl)cc1", "activation fold": "2.2 (active)"}, {"compound": "CCOc1ccccc1NC(=O)Nc1cc(OC)ccc1OC", "activation fold": "0.8 (inactive)"}, {"compound": "CCOc1ccc(C(=O)NC(C(=O)NCc2ccccn2)C(C)C)cc1", "note": "(centres undefined)", "activation fold": "0.9 (inactive)"}, {"compound": "O=C(CN1C(=O)COc2ccccc21)NCCN1CCc2ccccc2C1", "activation fold": "1.3 (inactive)"}, {"compound": "O=c1cc(N2CCN(Cc3ccccc3)CC2)c(-c2ccccc2)n[nH]1", "activation fold": "1 (inactive)"}, {"compound": "CC1CC(C)CN(C/C=C/c2ccccc2[N+](=O)[O-])C1", "note": "(centres undefined)", "activation fold": "1.2 (inactive)"}]}]}
